According to the supplement of paper PMC6555819:

Tested on: VDR:RXRa (NR concentration 270 nM, RXRa partner concentration 90 nM)
Assay: PBM binding z-score (relative to random genomic background probes); higher = stronger binding; sequences stand for … in GC…GCGATTGACAGCGTAGAATGAAGG
Description: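 Protein-binding microarray (Agilent 4x180K custom design, double-stranded 60-nt probes: 5' GC cap, 34-nt variable region, 24-nt constant primer region; full probe sequence given). Purified or IVT nuclear receptor:RXRα heterodimers (3:1 NR:RXRα, mostly 270:90 nM) or homodimers were incubated for 1 h in PBS with 2% milk and no ligand, then detected with Alexa488 antibodies. Fluorescence from o1-orientation probes (~5 replicates averaged) was converted to z-scores against 500 random hg19 background probes. Variable regions are seed direct-repeat (DR0–DR5) sites, all their single-nucleotide variants and half-site ablations.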

Sequence	PBM binding z-score
ATCTCTAGGTAAACATAGTTCAGTGAATGCAAAT	1.34
CAAACTAGGTCACGGGAAGGTCAAAGTCCGCATG	6.27
ACTCGGAGGACAAAGGTCAGAGCTACGCCAGTGA	3.36
CGAACTAGCTCATCCAGGACAGTGAATACATTGA	-0.134
TCGAGTAGGTTAGGGGCATTAAGAATGGCGTCGA	0.706
GATACAGGGTCAGCTAGAGGCAAGAGTATGGAAA	2.63
TGAACGAGGTTAAAGATCAGGGAACGTGGCGTCG	1.8
TCTAGTTGGTCACGGAGGTCACACAGGACGGGTA	5.94
TCTGCTAGGTCACTTGGTCAGCTAACGAGCTGCC	1.3
TCGCGTAGGTTAGTCGGGGCATTCAGCCAACATA	2.54
TCTTGTAGATCAAGAAGGTTAAGAAAGCCTGAGT	1.16
GCTTGTAGATCAAGATTAAGAAAGACTAAGCTAA	-0.528
CAGACAGGGTCAGCTAGGCCAGAGTAGGGACGGC	3.81
ATCTCTAGGTAAGACTCAGTTGAGTGAAGAACGC	-0.0518
TGAATGAGGTTATAAGAACAGGGAACGTTGCAAA	0.915
CAAACTAGGTAACCGGAAGGTCAAAGTCCGCATG	3.35
GCGACTGGGGCATCAGCCGGTTACCATAACTTAA	-0.669
TCTTGTAGATCAATAGAGGTTAACAAAGTGCGCT	2.2
TCTACTAGTTGAAGGGCAACCGACGAGTCCGTTT	0.635
TCAGACAGGTGAAGGTAACACAGGTACGCAGTCG	1.05

Sequence	PBM binding z-score
CCTACTGGGCCACGAAAGGTCAATGATTCAGTGA	3.4
ATCGAGAGGTCGAAGGTGAGTATACCCACCCGAA	2.42
CCGACTGGGGCAGAAAGGGTACCATACCATCCGG	-0.384
CCAGACAGGTGAAAGGTAACTCTGTCTGGTACGC	0.668
CTCGAACGGTCGGTTGAGGTGAGTATACGGATAA	-0.265
ATCTCTAGGTAATCAAGTTCAGTGAATGCCGAAC	4.21
TCTAGTAGATCAAGCAGGTTAAGAAAGCCTGAGT	0.576
TGAATGAGGTTATAAGATCAGGGCACGTTGCAAA	1.21
ATATGTAGGTTAGCTCGGGTCATTCAGACTAGGC	3.96
ACTTACGGGGCAACGAGGTTATAGCACGCGTATA	5.28
GGAACGAGGGCTAGTTGATAGCAGAGTTTGATGG	-0.607
AATACAGGGTCATCGTAGGCCAGAGAACGCACAG	5.24
TATCGGAGGACACGAAGGTCAGAGCTTTCCAGAG	2.32
CTCGAAAGGCCGTGCTCAGGTGAGTATACCAAAC	-0.528
TAGCCTAGGTCATTCTGGGGCCAGTATAGAAAGC	2.88
CCGACTGGGGCAAAGGTAACCATACTCAGTACGA	0.122
ACTTTCGGGTCAACGAGGTTATAGCACGCGTATA	7.85
TCTTGTAGATCAAAGGTTAATAAAGCCGAAGCCT	1.55
AGTCAAAGTTCACTAGGTAACGTACGATTCAGCT	4.24
GGAACGAGGGCAAAGTTTATAGCATCTGTCGACG	1.92
